Several values for one entry are separate records, joined by “and”; a condition that tells them apart may be missing. Equal values may be shown once. The campaign covered roughly 5,500 compounds. About 2,000 (36%) were called active. Inconclusive results (about 18%) are left out. Cut-off read from the data, not from the text of the source: active = normalized growth mostly below about 0.91 (no sharp cut-off); inconclusive = no clear call, values can overlap the other calls; inactive = mostly above about 0.92. The list shows a part of the results.
Experiment: chemical genetic growth profiling, strain panel (AID 1159580);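 note: tested at 20 µM; growth read once vehicle control cultures reached saturation at 30 °C; 1 = growth at the plate median or of vehicle wells; lower values mean less growth of the strain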
Details: S. cerevisiae deletion strains, growth OD

Measured: normalized growth

NC1C[C@H]1c1ccccc1 (stereo partly specified)
inactive: locus YAL013W, strain DEP1, active compounds read low 1.01 | locus YAL021C, strain ccr4, active compounds read low 1 | locus YAL026C, strain drs2, active compounds read low 0.985 | locus YAL030W, strain snc1, active compounds read low 0.985 | locus YBL061C, strain skt5, active compounds read low 0.991 | locus YBR009C, strain hhf1, active compounds read low 1 | locus YBR021W, strain FUR4, active compounds read low 0.983 | locus YBR023C, strain chs3, active compounds read low 0.983 | locus YBR171W, strain sec66, active compounds read low 0.978 | locus YBR229C, strain ROT2, active compounds read low 1 | locus YBR231C, strain swc5, active compounds read low 0.98 | locus YBR279W, strain paf1, active compounds read low 0.985 | locus YCL011C, strain gbp2, active compounds read low 0.977 | locus YCL016C, strain dcc1, active compounds read low 0.981 | locus YCL029C, strain bik1, active compounds read low 0.978 | locus YCL069W, strain vba3, active compounds read low 0.992 | locus YCR088W, strain abp1, active compounds read low 0.992 | locus YDL005C, strain med2, active compounds read low 0.953 | locus YDL035C, strain GPR1, active compounds read low 1.01 | locus YDL040C, strain nat1, active compounds read low 0.976 | locus YDL074C, strain BRE1, active compounds read low 0.999 | locus YDL101C, strain DUN1, active compounds read low 1 | locus YDL134C, strain PPH21, active compounds read low 1.01 | locus YDL185W, strain tfp1, active compounds read low 0.985 | locus YDL192W, strain arf1, active compounds read low 0.995 | locus YDR001C, strain nth1, active compounds read low 0.985 | locus YDR069C, strain doa4, active compounds read low 0.98 | locus YDR101C, strain arx1, active compounds read low 0.977 | locus YDR137W, strain rgp1, active compounds read low 0.986 | locus YDR150W, strain NUM1, active compounds read low 1 | locus YDR159W, strain sac3, active compounds read low 0.984 | locus YDR162C, strain NBP2, active compounds read low 1.01 | locus YDR195W, strain ref2 0.974 | locus YDR297W, strain sur2, active compounds read low 1 | locus YDR318W, strain mcm21, active compounds read low 0.972 | locus YDR334W, strain swr1, active compounds read low 0.993 | locus YDR335W, strain msn5, active compounds read low 0.997 | locus YDR388W, active compounds read low 0.979 | locus YDR392W, strain spt3, active compounds read low 0.991 | locus YDR502C, strain sam2, active compounds read low 0.979 | locus YEL003W, strain gim4, active compounds read low 0.993 | locus YEL037C, strain rad23, active compounds read low 0.989 | locus YEL061C, strain CIN8 (second series), active compounds read low 0.977 | locus YEL061C, strain CIN8, active compounds read low 1.01 | locus YER015W, strain faa2, active compounds read low 0.99 | locus YER016W, strain bim1, active compounds read low 1.01 | locus YER110C, active compounds read low 0.989 | locus YER111C, strain swi4, active compounds read low 0.959 | locus YER155C, strain BEM2 (second series), active compounds read low 0.976 | locus YER155C, strain BEM2, active compounds read low 0.995 | locus YER167W, strain BCK2, active compounds read low 1.01 | locus YFR010W, strain ubp6, active compounds read low 1.04 | locus YGL078C, strain dbp3, active compounds read low 0.973 | locus YGL086W, strain mad1, active compounds read low 0.988 | locus YGL167C, strain pmr1, active compounds read low 0.985 | locus YGL173C, strain kem1, active compounds read low 0.991 | locus YGL227W, strain vid30, active compounds read low 0.979 | locus YGL240W, strain doc1, active compounds read low 0.991 | locus YGL248W, strain PDE1, active compounds read low 1 | locus YGL253W, strain hxk2, active compounds read low 0.985 | locus YGR078C, strain PAC10, active compounds read low 0.989 | locus YGR135W, strain pre9, active compounds read low 0.974 | locus YGR229C, strain SMI1, active compounds read low 0.997 | locus YGR252W, strain gcn5, active compounds read low 0.919 | locus YHR013C, strain ard1, active compounds read low 0.962 | locus YHR027C, strain rpn1, active compounds read low 0.995 | locus YHR030C, strain SLT2, active compounds read low 1 and 0.953 | locus YHR079C, strain IRE1 (second series), active compounds read low 0.975 | locus YHR079C, strain IRE1, active compounds read low 0.983 | locus YHR094C, strain hxt1, active compounds read low 0.989 | locus YHR129C, strain ARP1, active compounds read low 1.01 | locus YHR142W, strain chs7, active compounds read low 0.967 | locus YHR200W, strain rpn10, active compounds read low 0.976 | locus YIL066C, strain RNR3, active compounds read low 1.01 | locus YIL073C, strain SPO22, active compounds read low 1.01 | locus YIL125W, strain kgd1, active compounds read low 0.986 | locus YIR030C, strain dcg1, active compounds read low 0.988 | locus YJL092W, strain hpr5, active compounds read low 0.992 | locus YJL095W, strain BCK1 (second series), active compounds read low 1 | locus YJL095W, strain BCK1, active compounds read low 1.01 and 0.965 | locus YJL115W, strain asf1, active compounds read low 0.976 | locus YJL129C, strain trk1, active compounds read low 0.963 | locus YJL134W, strain LCB3, active compounds read low 1 | locus YJL154C, strain vps35, active compounds read low 0.973 | locus YJL164C, strain tpk1, active compounds read low 0.999 | locus YJL166W, strain qcr8, active compounds read low 1.01 | locus YJL168C, strain set2, active compounds read low 0.983 | locus YJL187C, strain SWE1 (second series), active compounds read low 1.01 | locus YJL187C, strain SWE1, active compounds read low 0.992 | locus YJR043C, strain POL32, active compounds read low 0.995 | locus YJR066W, strain TOR1, active compounds read low 0.931
